According to article PMC9838217, “Structure of SALL4 zinc finger domain reveals link between AT-rich DNA binding and Okihiro syndrome”:
Residue numbers refer to the chain shown, from its start.

Experiments:
Assay in all cases: HT-SELEX; high values mean tight binding
Conditions in all cases: protein: recombinant; vector His6-GST; dsDNA, one strand shown
SALL4 ZFC4 WT (HT-SELEX) = target: T1, SALL4 ZFC4 WT (HT-SELEX) (Mus musculus, UniProt Q8BX22 870-940)
T1 sequence: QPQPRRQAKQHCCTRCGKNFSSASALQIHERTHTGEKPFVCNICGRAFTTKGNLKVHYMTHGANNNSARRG
Method in brief: (§1)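 Each canonical k-mer's binding signal is its read fraction expressed as fold change over the initial random library. Reads came from MiSeq sequencing, scanned for 6-mers, after up to 6 triplicate cycles in which purified recombinant mouse SALL4 zinc finger cluster 4 (residues 870–940, 1 µg) bound library DNA (1.5 µg first cycle, 200 ng later) in 100 µl of 10 mM Tris–HCl pH 7.5, 50 mM NaCl, poly(dI-dC), DTT for 10 min at room temperature. Complexes were then Ni2+ bead-captured, washed, PCR-amplified and reselected.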

[1] = target: T2, SALL4 ZFC4 R900W (HT-SELEX) (Mus musculus, UniProt Q8BX22 870-940, R900W)
T2 sequence: T1 sequence with R31W
Method in brief: as §1

[2] = target: T3, SALL4 ZFC4 G921D (HT-SELEX) (Mus musculus, UniProt Q8BX22 870-940, G921D)
T3 sequence: T1 sequence with G52D
Method in brief: as §1

Sequence	binding signal (SALL4 ZFC4 WT (HT-SELEX))	binding signal [1]	binding signal [2]
AATCAC	1.31 ± 0.0497 fold-change vs cycle 0	1.46 ± 0.03 fold-change vs cycle 0	1.42 ± 0.0791 fold-change vs cycle 0
TTGAAA	1.92 ± 0.106 fold-change vs cycle 0	1.88 ± 0.0943 fold-change vs cycle 0	1.7 ± 0.131 fold-change vs cycle 0
GTTGGA	0.713 ± 0.0283 fold-change vs cycle 0	0.83 ± 0.0624 fold-change vs cycle 0	0.883 ± 0.0383 fold-change vs cycle 0
ACTAAA	1.81 ± 0.0352 fold-change vs cycle 0	1.9 ± 0.121 fold-change vs cycle 0	1.69 ± 0.128 fold-change vs cycle 0
AACCTT	1.35 ± 0.0624 fold-change vs cycle 0	1.5 ± 0.0445 fold-change vs cycle 0	1.39 ± 0.0775 fold-change vs cycle 0
CCGAGA	0.385 ± 0.0394 fold-change vs cycle 0	0.459 ± 0.0241 fold-change vs cycle 0	0.548 ± 0.059 fold-change vs cycle 0
ATAGAA	2.33 ± 0.17 fold-change vs cycle 0	2.13 ± 0.133 fold-change vs cycle 0	1.83 ± 0.226 fold-change vs cycle 0
CATGTC	0.763 ± 0.0529 fold-change vs cycle 0	0.908 ± 0.0423 fold-change vs cycle 0	0.939 ± 0.0158 fold-change vs cycle 0
GGTTCA	0.788 ± 0.0387 fold-change vs cycle 0	0.916 ± 0.0428 fold-change vs cycle 0	0.966 ± 0.0244 fold-change vs cycle 0
AAGAGC	0.752 ± 0.0601 fold-change vs cycle 0	0.917 ± 0.0813 fold-change vs cycle 0	1.02 ± 0.0502 fold-change vs cycle 0
CTCTCC	0.497 ± 0.0273 fold-change vs cycle 0	0.603 ± 0.0441 fold-change vs cycle 0	0.672 ± 0.0341 fold-change vs cycle 0
TCCAAA	1.1 ± 0.0395 fold-change vs cycle 0	1.19 ± 0.0233 fold-change vs cycle 0	1.17 ± 0.00926 fold-change vs cycle 0
TTTAAA	2.46 ± 0.106 fold-change vs cycle 0	2.33 ± 0.125 fold-change vs cycle 0	2.04 ± 0.174 fold-change vs cycle 0
TGCTAA	1.16 ± 0.0453 fold-change vs cycle 0	1.24 ± 0.0475 fold-change vs cycle 0	1.21 ± 0.0656 fold-change vs cycle 0
GACGTA	0.666 ± 0.0264 fold-change vs cycle 0	0.752 ± 0.0315 fold-change vs cycle 0	0.823 ± 0.0398 fold-change vs cycle 0
AAGCAG	0.683 ± 0.026 fold-change vs cycle 0	0.821 ± 0.0507 fold-change vs cycle 0	0.85 ± 0.0183 fold-change vs cycle 0
AATTAG	1.92 ± 0.0642 fold-change vs cycle 0	1.97 ± 0.0604 fold-change vs cycle 0	1.75 ± 0.104 fold-change vs cycle 0
CAAGCA	0.6412 ± 0.00497 fold-change vs cycle 0	0.724 ± 0.0186 fold-change vs cycle 0	0.814 ± 0.0122 fold-change vs cycle 0
CTATCC	0.843 ± 0.0485 fold-change vs cycle 0	0.98 ± 0.0213 fold-change vs cycle 0	0.977 ± 0.0393 fold-change vs cycle 0
ACCACT	0.783 ± 0.0402 fold-change vs cycle 0	0.885 ± 0.0293 fold-change vs cycle 0	0.93 ± 0.0313 fold-change vs cycle 0
AGTGAG	0.933 ± 0.017 fold-change vs cycle 0	1.03 ± 0.0394 fold-change vs cycle 0	1.05 ± 0.0473 fold-change vs cycle 0
GTAACA	1.36 ± 0.0267 fold-change vs cycle 0	1.52 ± 0.0694 fold-change vs cycle 0	1.39 ± 0.0863 fold-change vs cycle 0
AGCACA	0.64 ± 0.039 fold-change vs cycle 0	0.77 ± 0.0406 fold-change vs cycle 0	0.894 ± 0.0466 fold-change vs cycle 0
CAATAA	2.18 ± 0.182 fold-change vs cycle 0	1.91 ± 0.101 fold-change vs cycle 0	1.73 ± 0.173 fold-change vs cycle 0
AGTGCA	0.627 ± 0.0465 fold-change vs cycle 0	0.704 ± 0.0363 fold-change vs cycle 0	0.802 ± 0.0221 fold-change vs cycle 0
CCCTTA	0.943 ± 0.0612 fold-change vs cycle 0	1.06 ± 0.0532 fold-change vs cycle 0	1.02 ± 0.0595 fold-change vs cycle 0
AGACCA	0.701 ± 0.0172 fold-change vs cycle 0	0.823 ± 0.0201 fold-change vs cycle 0	0.91 ± 0.0215 fold-change vs cycle 0
TAGTGA	1.4 ± 0.0384 fold-change vs cycle 0	1.53 ± 0.027 fold-change vs cycle 0	1.43 ± 0.107 fold-change vs cycle 0
CGACTA	0.59 ± 0.0236 fold-change vs cycle 0	0.656 ± 0.0311 fold-change vs cycle 0	0.777 ± 0.0234 fold-change vs cycle 0
TTCCAA	1.24 ± 0.0535 fold-change vs cycle 0	1.32 ± 0.0456 fold-change vs cycle 0	1.29 ± 0.0721 fold-change vs cycle 0
